Measurements published in PubChem BioAssay (EPA / NIEHS).
Activity calls are given as the source filed them. Rule for the calls: active = hit-call score of the fitted dose curve at least 0.9, where 1 is the maximum; inactive = score below 0.9.

assay: CCTE_Shafer_MEA_dev_per_network_spike_spike_percent: CCTE's Neural Network Formation Assay for Percent of Spikes in a Network Spike, Shafer Lab (AID 2284054)
Description: CCTE_Shafer_MEA_dev assay is conducted using Axion Biosystems 48 well microelectrode array (MEA) plates and Maestro recording system. Each well of the MEA plate contains a grid of 16 microelectrodes embedded in the culture surface. Electrically active cells, such as neurons, can be cultured over the electrodes, and electrical activity in these cells can be recorded extracellularly. The spontaneous firing of neurons is captured from each electrode on a microsecond timescale providing both temporally and spatially precise data. […] The CCTE_Shafer_MEA_dev assay uses primary cultures of rat cortical neurons. Recordings are made on days post-plating 5, 7, 9 and 12. As these cultures mature over time, neural networks develop functional activity and form cohesive networks in which electrical activity can be highly coordinated. CCTE_Shafer_MEA_dev_per_network_spike_spike_percent is 1 of 19 assay components of the CCTE_Shafer_MEA_dev assay. It measures the percent of spikes (action potential firings) in a network spike (temporally-clustered group of spikes across multiple electrodes) as the number of spikes that occur within a 0.05 s time window at the peak of a network spike divided by the total number of spikes during a recording in a microelectrode array (MEA) using Axion Biosystems Maestro 768 channel amplifier with the AxIS adaptive spike detector. To collapse across multiple recordings made on days post-plating 5, 7, 9 and 12, the trapezoidal area-under-the-curve of the component is calculated.Data from the assay component CCTE_Shafer_MEA_dev_per_network_spike_spike_percent was analyzed into 1 assay endpoint. This assay endpoint, CCTE_Shafer_MEA_dev_per_network_spike_spike_percent, was analyzed in the negative analysis fitting direction relative to DMSO as the negative control and baseline of activity. Using a type of functional reporter, gain or loss-of-signal activity can be used to understand electrical activity.
On the day prior to culture, each well was coated thoroughly with 150 uL of 0.05% polyethyleneimine (PEI, Sigma Cat P3143) in 50 mM HEPES (Sigma Cat H7523) at a pH of 8. The plate was incubated at 37C for one hour. PEI was rinsed out with 500 uL of sterile water three times. Plates were stored at 4C until the day of culture. This culture was plated at a seeding density of 1.5 x 10^5 cells/well on a 48-well MEA plate, prepared as described above. Cells were administered via a 25 uL media/laminin ([…]; Sigma Cat L2020-1MG) drop directly onto the microelectrode array, as adding the cells with the laminin results in better attachment than pre-coating with laminin. After 2 hours, an additional 475 uL of cortical media was added and the cells returned to the incubator. Exposure starts at day 0 of plating and is continued over twelve days of network development until the experiment is terminated. Cells are fed with fresh medium on DIV 5 and 9, following the recordings on those days. The entire volume of media in the well is exchanged and any vehicle or compound treatment is renewed. Complete details are found in OP-NHEERL/ISTD/SBB/TJS/2015-03-r0 (available on request, email shafer.tim@epa.gov). Measurement of the electrical activity is non-invasive, and recordings can be made from the same plate over multiple different days of the culture. In cortical neurons, this allows for the measurement of extracellular action potentials over the period during which networks form in the MEA plate.

| Compound | outcome | AC50 |
| --- | --- | --- |
| CNS(=O)(=O)C(F)(F)C(F)(F)C(F)(F)C(F)(F)C(F)(F)C(F)(F)C(F)(F)C(F)(F)F | inactive | – |
| NC(=O)C(F)(F)C(F)(F)C(F)(F)F | inactive | – |
| CO[Si](C)(CCC(F)(F)C(F)(F)C(F)(F)C(F)(F)C(F)(F)C(F)(F)F)OC | inactive | – |
| FC(F)(F)C(F)(F)C(F)(F)C(F)(F)C(F)(F)C(F)(F)C(F)(F)CCI | inactive | – |
| O=S(=O)(O)CCC(F)(F)C(F)(F)C(F)(F)C(F)(F)F | inactive | – |
| OCC(O)CC(F)(F)C(F)(F)C(F)(F)C(F)(F)F (centres undefined) | inactive | – |
| C=CC(=O)OCC(F)(F)C(F)(F)C(F)(F)COC(=O)C=C | – | 4.56 µM (active) |
| NC(=O)C(F)(F)C(F)(F)C(F)(F)C(F)F | inactive | – |
| NC(=O)C(F)(F)C(F)(F)C(F)(F)C(F)(F)C(N)=O | inactive | – |
| OCC(F)(F)C(F)(F)C(F)(F)C(F)(F)C(F)(F)C(F)(F)C(F)(F)C(F)(F)CO | inactive | – |
| O=S(=O)(O)CCC(F)(F)C(F)(F)C(F)(F)C(F)(F)C(F)(F)C(F)(F)C(F)(F)C(F)(F)F | inactive | – |
| NC(O)(C(F)(F)F)C(F)(F)F | inactive | – |
| OCCCCC(F)(F)C(F)(F)C(F)(F)C(F)(F)F | inactive | – |
| C=CC(=O)OCCC(F)(F)C(F)(F)C(F)(F)C(F)(F)F | – | 8.58 µM (active) |
| CCN(CCO)S(=O)(=O)C(F)(F)C(F)(F)C(F)(F)C(F)(F)C(F)(F)C(F)(F)C(F)(F)C(F)(F)F | inactive | – |
| OCC(F)(F)C(F)(F)C(F)(F)C(F)(F)C(F)(F)C(F)(F)CO | inactive | – |
| OC(O)C(F)(F)C(F)(F)F | inactive | – |
| OCC(F)(F)C(F)(F)C(F)(F)CO | inactive | – |
| O=C(O)C(F)(F)C(F)(F)C(F)(F)OC(F)(F)F | inactive | – |
